In all, about 33,000 sequences were measured (“E-score (-0.5 to 0.5)”: median about -0.0014, highest 2% from about 0.25 on). The full list was thinned out, with the highest values kept by preference.
biological target: T1, Cad1 (UniProt P24813); assay: PBM E-score (8-mer binding enrichment) (E-score (-0.5 to 0.5)); higher = stronger / more preferred TF binding; conditions: protein concentration: 100 nM; construct: GST-full length
T1 sequence: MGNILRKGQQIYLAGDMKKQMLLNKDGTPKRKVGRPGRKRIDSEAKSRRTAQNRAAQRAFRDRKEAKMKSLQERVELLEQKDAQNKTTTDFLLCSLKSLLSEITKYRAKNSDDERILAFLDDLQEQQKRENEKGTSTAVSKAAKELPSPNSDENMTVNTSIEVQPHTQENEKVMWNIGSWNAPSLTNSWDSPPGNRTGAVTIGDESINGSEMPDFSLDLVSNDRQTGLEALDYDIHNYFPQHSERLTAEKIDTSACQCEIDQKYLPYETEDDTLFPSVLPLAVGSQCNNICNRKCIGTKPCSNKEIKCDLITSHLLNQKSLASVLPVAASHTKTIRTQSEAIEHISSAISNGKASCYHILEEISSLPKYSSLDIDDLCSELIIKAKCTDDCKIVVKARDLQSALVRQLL
In short: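 The E-score, a modified Wilcoxon-Mann-Whitney statistic, was computed by the Universal PBM Analysis Suite for every ungapped eight-base word pooled with its reverse complement. Scans behind it were normalised with masliner after bound GST-tagged yeast transcription factors were detected with fluorescent anti-GST. The proteins, at about 100-200 nM, had been applied to universal all-10-mer Agilent arrays made double-stranded by primer extension.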

Sequence	PBM E-score
ATTACAGG	0.228
TCGTCTAA	-0.0389
AAATTACA	0.191
AATCAGCA	0.258
GGACATAA	0.102
GTCGGTAA	-0.116
GTTTGCAA	0.0869
AAATTAAG	0.0523
CTCCGGAA	0.00101
CTACCTAA	0.0375
CCCTACCG	-0.112
ATTTGTGC	0.148
CCCGCGGA	0.0649
CCAGCCCG	-0.102
AATTACAC	0.148
CGGCACAA	-0.103
TAGTTATA	0.068
GTAATCTA	0.268
CACGTTTC	-0.176
TAATAAAA	0.226
TGATTACA	0.275
CATTTTTC	0.124
ATTCGCGC	0.17
AGTATCGG	0.0469
AGTGATTC	0.11

Sequence	PBM E-score
AGGGTTGA	-0.0586
GCGGCTTA	0.227
CTGATTAC	0.334
AGGTCCCG	-0.0309
AACCAGTT	0.27
AACCCGTG	-0.317
AGCTCGAA	0.151
AATTCCAT	0.0643
AGTTGAGA	-0.0203
GAATAATA	0.221
CATATAAG	0.00934
CGAAAATC	0.259
CAACATAC	0.132
AGCGGCTC	-0.0559
TATAATCA	0.31
ATATAGAA	0.00309
CTAATCAG	0.227
ACTCATTA	0.109
GATAGACA	-0.0074
GATTGTCA	0.117
TCGCGCAA	0.27
TCCTCACA	-0.115
GTCTGCTA	0.218
GATGATTA	0.126
ACCGAGAT	0.0127

Sequence	PBM E-score
CTCTCTTC	-0.215
ATTCCCGA	-0.241
ATAATTAT	0.377
GCGTTAGC	0.0751
AAATACTA	0.0416
TAGAGGCA	-0.166
AACAAATA	0.186
ATAACTAA	0.146
CCTGTGCC	-0.136
AAGAAGCG	-0.184
CGCGCTTA	0.262
ACACAGCA	0.076
CTTGTACA	-0.0604
ACGGCGTA	0.0105
CCGCGCGA	0.295
AAACGAAC	0.0751
ACAGCTGT	0.261
AATTCGGG	0.0637
ACACGAAG	0.0492
ACTAATCG	0.356
AATATCGA	0.242
ACCCTCTA	-0.192
ACGCAGGG	-0.155
ATAAGAAA	0.209
CACGATGC	-0.0719

Sequence	PBM E-score
TCTGAGCA	0.0835
AGGGATCG	-0.207
TGTGACAA	0.0395
GTGACTAA	0.37
ATAATTAC	0.295
AGTAATAC	0.21
AAATATAC	-0.0915
CCAGAAGC	-0.248
AAGCCCTT	-0.0922
GCTACTAA	0.0213
GCCTTCAA	0.0307
GTGATTAA	0.228
ACTAGATA	0.0286
TCAGCTGA	0.31
CTTGGGGA	0.0866
CTGCTTAA	0.0117
AAACAAAA	-0.0143
AATATTCC	0.297
CCAAAGGG	-0.0732
CATAGGGC	-0.163
AACCCCTC	-0.319
AAATCGGA	0.171
ATGTCACA	0.306
ACAGAAAC	0.116
AACTTGAG	-0.154

Sequence	PBM E-score
AATCGCAT	0.0873
CCGGTCCG	-0.104
CTGTTGGC	-0.202
AGATTAAT	0.16
CATCGATG	0.169
CAGCGCTC	0.153
TGTATAAA	0.028
AAATATTC	0.249
ACGCTTTA	0.0919
AATCTGGC	-0.102
GCGCATTA	0.265
CGCGCTAC	0.26
GGTTAGAA	-0.111
TATACTGA	0.288
CGAGCGTA	0.0172
AATAAAAG	0.0174
CTCGCCAC	-0.0198
AATATATA	0.244
AGATCAAT	-0.021
CAAACTAA	0.258
ATGAGGAC	-0.0183
GAAATTAA	0.295
GGCACCTA	-0.156
TAGAACTA	0.0157
AGTCCTTG	-0.0247

Sequence	PBM E-score
CAAACACG	0.126
GAGCATCC	-0.169
AGCGCTAT	0.278
ACGTGCGC	0.122
ACACCAAC	-0.0461
CAGATCGC	-0.038
AGAGCTTC	-0.181
CTAGCTAC	-0.0695
GTCACTTA	0.151
AACGATAG	0.0593
AATCGACT	-0.039
CCCGGACA	0.039
CCTCGAAC	-0.0906
AGCTTACA	0.351
AACGAACA	0.269
CACAAATA	0.259
CTTTGTAA	0.333
CCCTAAAA	-0.228
AAATTAGG	0.13
TTAATAAA	0.389
ACAGACCC	-0.211
CGTAATCA	0.336
ATAGAATC	-0.129
AACGCTCA	-0.0578
ACGATCGA	0.254

Sequence	PBM E-score
TTATTCAA	0.252
TGCGCTAA	0.156
GCGGTAGA	-0.0737
ATCCGCCA	0.0883
CGCTACTC	0.0265
ATTAAAAC	0.108
CATATTTC	0.0121
AGCCAACT	-0.117
CGATTGCC	0.0433
GCTGACCC	-0.145
GGCGCGTA	-0.0178
CCTGATTA	0.31
AGTCCAGC	-0.112
GGAGCGTA	0.0102
ACCGGAAA	0.135
ACTCCACT	-0.0657
GGTGAAAC	-0.0742
CACGAAAA	0.161
CAAATGGA	0.0716
CTAATCAA	0.238
CGAAAAGA	0.28
GATCAACA	0.131

Source: the supplement of paper PMC3334620
